# In the library only some 9.3% were active in any assay of this set; here they are far more common.
# ELG1 genotoxic – genotoxicity induction in ELG1-luciferase HEK293T cells | AID 504466 | Potency, µM (series often up to 46 µM), inactives show at the top dose activity change, positive = activation, usual class: activators | hit rate 1.3% among 330,000 | HEK293T ELG1-luciferase reporter, luminescence, 16 h; also: % of control where 0% means no effect; nearly all actives have a fitted effect of over 60% in size
#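 Genotoxicity was scored as increased ELG1-luciferase reporter signal, measured by ONE-Glo luminescence (30 min, room temperature). Compound or vehicle exposure of the HEK293T reporter cells lasted 16 hr at 37°C.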
# FLuc counter – firefly luciferase modulation, counter-screen for miR-21 project | hit rate 6.9% among 360,000 | purified FLuc, Km substrates, luminescence inhibition | Potency, µM (doses to about 57.5 µM), inactives show at the highest dose activity change, negative = inhibition, most hits filed as inhibitors;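 also: plate controls were vehicle for no effect and reference inhibitor for full effect; nearly all actives have a fitted effect of over 55% in size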
# Target sequence (P08659 whole entry, looked up): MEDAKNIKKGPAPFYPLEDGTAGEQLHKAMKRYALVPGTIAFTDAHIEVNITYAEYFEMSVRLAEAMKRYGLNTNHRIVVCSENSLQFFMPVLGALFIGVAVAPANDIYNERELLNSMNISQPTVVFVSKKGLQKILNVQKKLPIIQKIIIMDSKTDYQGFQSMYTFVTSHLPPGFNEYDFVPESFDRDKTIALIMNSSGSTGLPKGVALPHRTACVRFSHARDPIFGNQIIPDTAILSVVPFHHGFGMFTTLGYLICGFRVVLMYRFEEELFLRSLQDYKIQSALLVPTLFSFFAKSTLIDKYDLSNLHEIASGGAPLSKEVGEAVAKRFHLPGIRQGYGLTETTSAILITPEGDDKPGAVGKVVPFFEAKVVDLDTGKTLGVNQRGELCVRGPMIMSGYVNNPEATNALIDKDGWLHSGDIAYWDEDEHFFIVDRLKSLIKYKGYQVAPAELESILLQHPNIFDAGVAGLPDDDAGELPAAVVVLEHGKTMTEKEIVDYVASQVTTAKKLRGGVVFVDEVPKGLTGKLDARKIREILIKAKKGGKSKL
#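 Biochemical qHTS of compounds, final roughly 60 µM downward over six points, against 10 nM purified firefly luciferase using Km concentrations of substrates (10 uM D-luciferin, 10 uM ATP) in Tris acetate pH 7.5 buffer; luminescence output.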
# Rab9 prom act – activates the Rab9 promoter; Potency, µM (titrated, usually from 9.22 µM), without a hit: top-dose activation, negative = inhibition, most hits filed as activators; hit rate 2.8% among 320,000; AID 485297; Huh7 Rab9 promoter-luciferase reporter, luminescence, 24 h; also: % of control where 0% means no effect; nearly all actives have a fitted effect of over 60% in size
#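 Luminescence read-out: Huh7 cells stably expressing Rab9-luciferase, treated 24 h with compound at 37 °C, then lysed with luciferase reagent for 10 min at ambient before reading.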
# SMN2 splice up – increases expression of the SMN2 splice variant. HEK293 SMN2-luciferase splicing reporter, luminescence, 30-36 h. Potency, µM (highest dose often 46.1 µM), without a hit: at the top dose activity change, positive = activation, actives largely listed as activators. hit rate 2.8% among 210,000; also: % of control where 0% means no effect; nearly all actives have a fitted effect of over 55% in size
#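 HEK293 cells carry an SMN2 minigene-luciferase reporter in which exon 7 inclusion puts luciferase in frame. Cells were seeded at 2000 cells/well, attached for 10-12 hours, then exposed to compounds for 30-36 hours at 37C before ONE-Glo luminescence.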
# ELG1 DNA repair – inhibitors of ELG1-dependent DNA repair in HEK293T cells | AID 504467 | HEK293T ELG1-luciferase reporter, luminescence, 16 h; DNA damage induced by 5-fluorouridine | hit rate 2.3% among 330,000 | Potency, µM (series often up to 46.1 µM), without a hit: at the highest dose activity change, negative = inhibition, actives largely listed as inhibitors; also: % is scaled to controls: 0 for no effect and ±100 for the full control effect; nearly all actives have a fitted effect of over 55% in size
#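 HEK293T cells expressing luciferase-tagged ELG1 (2,000/well) received 5-Fluorouridine plus compound or DMSO for 16 hr at 37 °C. Luciferase was read by ONE-Glo luminescence after 30 min at room temperature.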
# NPC1 prom act – NPC1 promoter activation. Huh7 NPC1 promoter luciferase reporter, 24 h. Potency, µM (highest dose often 9.22 µM), for inactives: at the top dose activation, usual class: activators. hit rate 2.4% among 320,000. AID 485313; also: % of control where 0% means no effect; nearly all actives have a fitted effect of over 60% in size
#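 NPC1 promoter–luciferase Huh7 cells; 24 h compound; luminescence.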
# Numbers without * were called inactive; ? = inconclusive; nt = not tested or not shown; [ ] = remark or other dose. Calls follow the shape of the dose curve; as a rule, active = well fitted curve in the direction sought with a large enough effect; inconclusive = small, poorly fitted or top-dose-only effect, or another doubt; inactive = no such curve, though single readings can be large; an effect the other way counts as inactive or inconclusive. Potency is read from the fitted curve at half-maximal effect.
SMILES,ELG1 genotoxic,FLuc counter,Rab9 prom act,SMN2 splice up,ELG1 DNA repair,NPC1 prom act
CCn1nnnc1SCC(=O)Nc1nc(-c2cccs2)cs1,6.0%,?,1.1%,-34.5%,0.0%,0.3%
COc1ccc(CCNC(=O)CCn2c(=O)c3ccccc3n(Cc3ccc(Cl)cc3)c2=O)cc1OC,nt,0.9%,nt,18.5%,nt,nt
O=C(/C=C/c1ccc([N+](=O)[O-])cc1)Nc1cccnc1,?,5.36µM*,3.55µM*,12.6µM*,?,2.82µM*
O=C(Nc1nc(-c2ccc(S(=O)(=O)N3CCCC3)cc2)cs1)c1cccs1,-21.7%,1.0%,-24.8%,nt,8.2µM*,-7.0%
CCSc1nnc(NC(=O)NC2CCCCC2)s1,?,?,?,nt,?,17.9%
NNC(=O)c1ccc(OCC2CC(c3ccc(Cl)cc3)=NO2)cc1 (centres undefined),?,8.49µM*,-2.8%,nt,?,16.2%
CCCCCCOc1ccc(/C=N/NC(=O)C2CC2)cc1,4.5%,-3.4%,4.1%,nt,5.4%,-0.5%
COC(=O)CCC(=O)Nc1ccc(NC(=O)CCC(=O)OC)cc1,-8.5%,1.1%,-5.2%,5.4%,12.4%,2.0%
Cc1c(C#N)c(O)n(C)c(=O)c1N=Nc1ccc(S(N)(=O)=O)cc1,12.0%,?,20.3%,-30.7%,-12.7%,16.7%
CS(=O)(=O)c1ccc2nc(NC(=O)c3cccs3)sc2c1,0.92µM*,0.675µM*,0.398µM*,2.24µM*,?,0.398µM*
COc1ccc([C@H]2[C@H](C(=O)OC(C)(C)C)N3N=Cc4ccccc4C3C23C(=O)c2ccccc2C3=O)c(OC)c1 (some centres undefined),-3.8%,?,1.3%,7.2%,-17.6%,2.8%
O=C(Nc1cc2c(cc1Cl)OCCCO2)c1ccccc1,6.31µM*,13.5µM*,2.82µM*,11.2µM*,?,?
COc1ccc(/C(C)=N/NC(=O)C2CC2)cc1,?,-18.8%,13.8%,4.1%,?,5.5%
CC1(C)CN(c2ccccc2)N(C(=O)c2ccc(F)cc2)C1=O,4.4%,0.2%,20.2%,-33.9%,4.5%,-0.8%
COCCNC(=O)c1ccc(C2SCC(=O)N2CCc2ccccc2)cc1 (centres undefined),-2.3%,-0.2%,3.7%,nt,17.6%,5.7%
COc1cc(/C=N/NC(=O)c2ccccn2)ccc1OC(=O)c1ccccc1Br,-4.6%,4.78µM*,?,nt,0.8%,?
c1ccc2c(c1)Cn1nc(Cc3nc4c(s3)CCCC4)nc1-2,?,16.9µM*,?,?,?,5.7%
O=C(COc1ccc(S(=O)(=O)N2CCCC2)cc1)N1CCN(c2ccccc2F)CC1,-14.8%,1.3%,1.8%,nt,?,-3.9%
Cc1ccc(OCCn2ccc(=O)[nH]c2=O)cc1C,5.6%,11.2%,2.5%,1.0%,-1.1%,2.7%
CC(NC(=O)C(=O)N1CCOCC1)C(c1cccs1)N1CCN(c2ccc(F)cc2)CC1 (centres undefined),-2.2%,-0.4%,2.3%,nt,1.1%,-20.2%
Cc1ccc(C(=O)COC(=O)c2ccccc2N2C(=O)C3C4CCC(C4)C3C2=O)cc1C (centres undefined),-0.9%,12µM*,12.3%,-10.3%,-2.5%,-3.2%
Cc1ccc(N(NC(=O)C(O)(c2ccccc2)c2ccccc2)C(=O)CCl)cc1,0.2%,-1.7%,-60.4%,-88.2%,20.6µM*,-45.8%
N#CC1=C(N)OC2=C(C(=O)CCC2)[C@]12C(=O)N(CC(N)=O)c1ccccc12,-2.3%,-0.9%,9.9%,nt,5.1%,0.5%
Cc1cccc(C2=N/C(=C\c3cccs3)C(=O)O2)c1,3.4%,2.13µM*,2.1%,1.3%,12.1%,-1.5%
Oc1ccc(N=Nc2cccc(Cl)c2)cc1C=Nc1ccc(N2CCOCC2)cc1,7.3%,-17.3%,-0.1%,-66.7%,-4.5%,12.6%
O=C(NCCCNc1ccc(C(F)(F)F)cc1[N+](=O)[O-])c1cc(F)c(F)cc1Cl,-4.4%,-7.5%,-7.7%,-29.4%,?,-2.7%
N#C/C(=C/c1ccccc1[N+](=O)[O-])c1nnc2n1CCCCC2,1.5%,-0.5%,-2.3%,-14.1%,9.1%,-1.3%
Nc1ccc(C(=O)N2N=C(c3ccc(F)cc3)CC2(O)C(F)(F)F)cc1 (centres undefined),1.5%,?,-2.8%,nt,-27.4%,0.5%

# Screens deposited in PubChem by National Center for Advancing Translational Sciences (NCATS).
